# Assay outcomes deposited in PubChem by several laboratories.
# PostGolgi yeast – growth inhibition of a yeast mutant, post-Golgi transport screen; post-Golgi transport phenotypic cell assay; inhibition, % at 10 µM; hit rate 0.9% among 98,000; AID 739;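 also: yeast cells grown in 1536-well plates; yeast grown about 18 h at 30C before absorbance read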
# CYP2C9 inhib – blocks human cytochrome P450 2C9; hit rate 20% among 96,000; CYP2C9 Supersomes, luciferin-H conversion, luminescence; inhibition, % at 5 µM; AID 777; P11712;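 active = blocking of liver enzyme CYP2C9 beyond about 50% at 5 µM, limit read from the data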
# CYP2C19 inhib – inhibitors of human CYP2C19 | P33261 | inhibition, % at 5 µM | CYP2C19 Supersomes, luciferin-H EGE luminescence, 30 min | hit rate 21% among 96,000;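 active = CYP2C19 inhibition above a set limit at 5 µM in the primary screen, cut at about 50% in these data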
# Target sequence (P33261 whole entry, looked up): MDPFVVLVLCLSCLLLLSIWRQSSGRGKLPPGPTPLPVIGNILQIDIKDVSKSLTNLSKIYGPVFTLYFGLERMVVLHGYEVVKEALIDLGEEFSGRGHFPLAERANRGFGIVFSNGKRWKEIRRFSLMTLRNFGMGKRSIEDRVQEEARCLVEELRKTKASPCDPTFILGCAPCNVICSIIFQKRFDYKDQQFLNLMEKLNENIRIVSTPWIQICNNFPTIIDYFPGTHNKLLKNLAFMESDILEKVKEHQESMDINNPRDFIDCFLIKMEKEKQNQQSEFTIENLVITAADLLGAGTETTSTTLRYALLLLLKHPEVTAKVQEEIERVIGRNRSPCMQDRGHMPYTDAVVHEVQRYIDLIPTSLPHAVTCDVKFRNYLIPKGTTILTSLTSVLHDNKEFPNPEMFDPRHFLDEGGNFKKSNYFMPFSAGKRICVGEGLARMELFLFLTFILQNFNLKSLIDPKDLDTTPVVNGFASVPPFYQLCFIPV
# PostGolgi ctrl – inhibits growth of the yeast control strain. efflux-deficient yeast background strain, growth absorbance A615, 16 h. inhibition, % at 10 µM. hit rate 5% among 98,000
# CYP2C9 act – CYP2C9 (human) activation; hit rate 1.4% among 96,000; activation factor at 5 µM; recombinant CYP2C9, luciferin-H conversion, luminescence; hits give high values; factor 1 = untreated enzyme, 0 = blocked; AID 1024; P11712;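 active = activation factor of 2 or more for CYP2C9 at a 5 µM dose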
# CYP2C19 activ – cytochrome P450 2C19 (human) activation | P33261 | recombinant CYP2C19, luciferin-H EGE luminescence; hits give high values; 0 = fully inhibited enzyme, 1 = untreated enzyme | activation factor at 5 µM | 96,000 tested, under 10 active;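 active = activation factor of at least 2 at 5 µM in the primary screen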
# A number is an active result; n = inactive; x = no result shown. Only some compounds are listed: those with a hit (about 32% of all), similar ones and a draw of the others. Rule as the data show it, unless noted: active = inhibition above about 30%; inactive = the rest.
SMILES,PostGolgi yeast,CYP2C9 inhib,CYP2C19 inhib,PostGolgi ctrl,CYP2C9 act,CYP2C19 activ
O=C(CCC(=O)OCC(=O)c1ccc(Br)cc1)Nc1ccc(Br)c2cccnc12,n,n,n,38,3,n
O=C(NCCC1=CCCCC1)C1CCN(S(=O)(=O)c2cccs2)CC1,n,n,n,n,n,n
Cc1ccc(C)c(OCC(=O)Nc2cc(C)on2)c1,n,n,n,n,n,n
O=[N+]([O-])c1cc(-n2cnnn2)ccc1N1CCC(Cc2ccccc2)CC1,n,62,n,74,n,n
CCCOc1ccc(/C=C/C(=O)Nc2ccc([N+](=O)[O-])cc2)cc1,n,59,n,95,n,n
COC(=O)c1c(-n2c(C)cc(C=O)c2C)sc2c1CCCC2,n,x,x,n,x,x
CC(C)(C)n1nnnc1CN1CCSCC1,n,n,n,n,n,n
CC(Oc1ccccc1Cl)c1nnc(N)s1 (stereo not given),n,n,n,n,n,n
Cc1csc(NC(=O)CSc2nc3sc(C)c(C)c3c(=O)[nH]2)n1,n,86.3,n,n,n,n
O=C1N(CC(=O)N2CCc3ccccc32)CCN1Cc1ccc(Cl)cc1,n,n,n,n,2.3,n
CC(=O)C1=C(N2CCCCC2)CCC1=O,n,n,n,32,n,n
O=C(CSc1nc2cc(Cl)ccc2s1)NC(=O)NCc1ccco1,n,n,n,n,n,n
CC1CCCCN1S(=O)(=O)c1ccc(C(=O)Nc2nnc(-c3ccccc3Cl)o2)cc1 (stereo not given),n,n,n,n,n,n
O=C1C=C(c2ccc(Cl)cc2)OC2(CCCC2)O1,n,n,n,n,n,n
CC1CCCCN1c1nc(-c2ccncc2)nc2ccccc12 (stereo not given),n,78,91,73,n,n
Cc1cccc2nc(CSc3nnnn3-c3ccccc3)cn12,n,n,84,n,n,n
COc1ccc(NC(=O)CN2CCN(CC(=O)Nc3ccccc3Cl)CC2)cc1,n,n,85.0,n,n,n
Cc1cc(C)c2c(=O)c3c(oc2c1)C(=O)N(CCO)C3c1cccc(O)c1 (stereo not given),n,54,50,n,n,n
O=C(Nc1ccccc1N1CCN(c2ccc(F)cc2)CC1)c1ccccc1,n,n,n,n,n,n
O=c1[nH]c2ccc(S(=O)(=O)N3CCC(Cc4ccccc4)CC3)cc2o1,n,n,n,n,n,n
COc1ccc(OC)c(NC(=O)CN2CCC(C(=O)c3ccc(C)cc3)CC2)c1,n,n,n,34.6,n,n
O=C(CSc1ncccn1)NN=C1CCCCCCC1,n,n,n,n,n,n
O=C(NC1CCCC1)c1nc2c(nnn2Cc2ccccc2Cl)c(=O)[nH]1,n,n,n,n,n,n
COc1ccc2nc3sc(C(=O)NCc4cccs4)c(N)c3cc2c1,n,56,77,n,n,n
Cc1ccc(S(=O)(=O)N2CCCC(C(=O)N(Cc3cccs3)C3CC3)C2)cc1 (stereo not given),n,n,98.9,n,n,n
SMILES,PostGolgi yeast,CYP2C9 inhib,CYP2C19 inhib,PostGolgi ctrl,CYP2C9 act,CYP2C19 activ
COc1cc(OC)c(N2CC34C=CC(O3)C(C(=O)O)C4C2=O)cc1Cl (stereo not given),n,n,n,n,n,n
CC1=C(C(=O)Nc2ccccc2)C(c2ccc(C)cc2)N=C(Nc2nc3ccccc3o2)N1 (stereo not given),n,n,n,n,n,n
Cc1occc1-c1nnc(SCC(=O)c2ccccc2)n1CC1CCCO1 (stereo not given),n,n,n,n,n,n
Cc1nn(C)c(N)c1C(O)(c1nccn1C)C(F)(F)F (stereo not given),n,n,n,n,n,n
COc1ccc(CC(C)N2CCN(c3ccccc3)CC2)cc1OC (stereo not given),n,n,n,n,n,n
O=C(NCc1ccco1)c1sc(=S)n2c1[nH]c(=O)c1ccccc12,n,98.8,n,32.3,n,n
CCc1ccccc1NC(=O)C1CC(c2ccc(F)cc2)=NO1 (stereo not given),n,n,83,n,n,n
CCOc1cc(N2C(=O)CC3CS(=O)(=O)CC32)c(OCC)cc1NC(=O)c1ccccc1 (stereo not given),n,n,n,n,n,n
CC(C)Oc1cccc(C(=O)Nc2ccccc2N2CCOCC2)c1,n,59,n,n,n,n
